# Laboratory results as given in PubChem BioAssay (NCI).
# Values joined by “and” are separate entries in the source; they are usually repeats but may differ in a detail not shown here. Identical values can stand only once. About 83,000 compounds went through this panel and 20% of them were active in at least one assay; those are over-represented in the sample as a whole.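 Compound tested at a single concentration for 48 hours in 96-well plates; a percent growth value below 10 was scored as active.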 A number with no mark means an inactive call. Active and inactive are the calls of the source.
# Tested on: MDA-MB-468 breast
# Experiment: NCI-60 one-dose screen, 48 h (100 = growth as untreated, 0 = no growth, -100 = all killed)
# Settings: 10 µM unless noted
row,Compound,growth
1,COc1ccc(C(=O)/C=C/c2ccccn2)c(O)c1,57.1%
2,C=C(C)[C@@H]1CC[C@]2(COCCC#N)CC[C@]3(C)[C@H](CC[C@@H]4[C@@]5(C)Cc6c([nH]c7ccccc67)C(C)(C)[C@@H]5CC[C@]43C)[C@@H]12,115%
3,N=C(N)c1ccc(-c2ccc(-c3ccc(Cl)cc3Cl)o2)nc1,-33.8% (active)
4,O=C(c1ccccc1)N(CCc1ccc(Cl)cc1)C(=S)N(C(=O)c1ccccc1)c1ccccc1,36%
5,C#C[C@]1(O)CC[C@H]2[C@@H]3CC=C4c5nc(N)sc5CC[C@]4(C)[C@H]3CC[C@@]21C,34%
6,CC1=NN(c2cccc(Cl)c2)C(=O)/C1=C\c1cn(-c2nc(N3CCOCC3)nc(N3CCOCC3)n2)c2ccccc12,95.9%
7,COC(=O)/C=C/c1cc(OC(C)=O)c2c(c1)[C@@H](C(=O)OC)[C@H](c1ccc(OC(C)=O)c(OC(C)=O)c1)O2,-1.27% (active)
8,C=C1C(=O)O[C@H]2[C@H]1CC/C(COC(=O)N[C@H]1C[C@H](O[C@H]3C[C@](O)(C(=O)CO)Cc4c(O)c5c(c(O)c43)C(=O)c3c(OC)cccc3C5=O)O[C@@H](C)[C@H]1O)=C\CC[C@@]1(C)O[C@@H]21,-55.9% (active)
9,COc1cc(C(C)=C(c2ccc(OCCN(C)C)cc2)c2ccc(OCCN(C)C)cc2)ccc1F,93.3%
10,Cc1ccc2c(c1)Nc1ccc(C)cc1C2(C)C,101%
11,Cc1nc2c(=O)[nH]c(=S)[nH]c2[nH]c1=O,107% and 111%
12,CCOC(=O)CCC[P+](c1ccccc1)(c1ccccc1)c1ccccc1,6.56% (active)
13,CCOc1cc(CNc2ccc(N3CCOCC3)c(C(=O)O)c2)ccc1OC,94.7%
14,CCCCCCCC/C=C\CCCCCCCCOc1ccccc1CCOP(=O)(O)OCC[N+](C)(C)C,61.9%
15,CN1CCN(C(=O)[C@]23CCC(C)(C)C[C@@H]2C2=CC[C@@H]4[C@@]5(C)Cc6c([nH]c7ccccc67)C(C)(C)[C@@H]5CC[C@@]4(C)[C@]2(C)CC3)CC1,98%
16,COc1ccc(/C=N/Nc2c3ccccc3nc3ccccc23)cc1,73.7%
17,O=C(O)c1ccc(Nc2ncc3c(n2)-c2ccc(Cl)cc2C(c2c(F)cccc2F)=NC3)cc1,35%

row,Compound,growth
1,COc1ccc(-c2nc(-c3ccccc3)c(-c3ccccc3)[nH]2)cc1OC1CCCC1,40.4%
2,Cn1cnc([N+](=O)[O-])c1Sc1ncn[nH]1,73.5%
3,N#C/C(=C\c1ccc(-c2ccc(Cl)cc2Cl)o1)c1ccc(F)cc1,96.3%
4,O=C(NCCCl)c1cc(Cl)cc(Cl)c1,108%
5,CNCc1cccc2c1OCCOCCOCCN(CCN1CCOCC1)S(=O)(=O)c1ccc(cc1)-c1cnc(N)c(n1)C(=O)N2,53.9%
6,Cc1cc(N2CCOCC2)nc(N(CCNc2ccnc3cc(Cl)ccc23)Cc2cccs2)n1,-15.2% (active)
7,Cc1cc(C(=O)Nc2ncc(Cc3cccc(C(F)(F)F)c3)s2)c2ccccc2n1,1.69% (active)
8,Oc1c(Cl)cc(Cl)c2ccc(Cn3cc(-c4cc(C(F)(F)F)cc(C(F)(F)F)c4)nn3)nc12,18.6%
9,C=CCCCC(=O)CCC(=O)OCC1O[C@@H](O[C@@H]2C(O)[C@@H](OC(C)=O)C(C)O[C@H]2O[C@H](CC=C)CCCCC)C(O)[C@@H](OC(=O)/C(C)=C/C)[C@@H]1OC(=O)/C=C/c1ccccc1 (stereo partly drawn),-23.6% (active)
10,CC1(C)[C@@H](OC(=O)CCC(=O)O)CC[C@]2(C)[C@H]3C(=O)C=C4[C@@H]5C[C@@](C)(C(=O)O)CC[C@]5(C)CC[C@@]4(C)[C@]3(C)CC[C@@H]12,-0.77% (active)
11,COc1cccc(-c2nc3sccn3c2-c2ccnc(NCCNS(=O)(=O)c3c(Cl)cccc3Cl)c2)c1,56.8%
12,COc1ccc2c(c1)N(Cc1ccc(Cl)cc1)CCC2N1CCCC1=O (stereo not drawn),42.3%
13,Cc1ccc(-c2cc3nc(-c4ccccc4)nc(C(Cl)Cl)n3n2)cc1,-61.4% (active)
14,CCN1c2ccccc2C(Cl)(c2ccc(N(C)C)cc2)c2ccccc21,86.6%
15,O=C(Nc1ccc(Cl)cc1)Nc1ccc(Oc2nncc3ccccc23)cc1,-76.2% (active)
16,Cc1cc(C(=O)Nc2cc(Nc3ncccc3-c3ncnc4nc[nH]c34)ccc2F)cc(C(C)(C)C#N)c1,87.7%
